Data on 105 compounds can be found in ChEMBL document CHEMBL4513216, “Probing the Open Global Health Chemical Diversity Library for Multistage-Active Starting Points for Next-Generation Antimalarials” (ACS Infect Dis, 2020).

Hit rate of the full screen: of about 69,000 compounds, about 8,600 (12%) showed an effect of 50% or more. The sample as a whole holds a higher share of strong results than the screen did.

The assay deals with Plasmodium berghei. The experiment in a line: Screen against P. berghei liver stage (PbLuc), transformed with Luciferase, at 10uM. The conditions noted are these: tested at 10 uM. In kind it is functional, HepG2.
`Cc1cnc(N2CC3(CCN(C(=O)c4cccnc4)C3)C2)nc1`: the INHIBITION amounted to 22.2%.
The figure for `Cc1noc(C)c1CN1CCC2(CC1)CCN(C(=O)c1cscn1)C2` is 40.8%; for `O=C(c1cscn1)N1CCC2(CN(Cc3ccoc3)C2)C1` it is 34.4%.
For `Cc1ccc(CN2CC3(CCN(C(=O)c4cscn4)C3)C2)s1`, the INHIBITION is reported as 35.1%.
With `Cc1nc(CN2CCC3(CC2)CCN(C(=O)c2cscn2)C3)cs1`, the INHIBITION was determined as 75.4%.
With `Cc1ccc(CN2CCC3(CC2)CCN(C(=O)c2cccnc2)C3)o1`, the INHIBITION came to 34%.
As to `Cc1ccc(CN2CC3(CCN(C(=O)c4cscn4)C3)C2)o1`, the INHIBITION stood at 54.7%.
Consider `O=C(c1cscn1)N1CCC2(CCN(Cc3nccs3)CC2)C1`, for which the INHIBITION was 14.8%.
Take `Cc1ccc(CN2CC3(CCN(C(=O)c4cccnc4)C3)C2)o1`: the INHIBITION is reported as 71.1%.
As for `CNC(C(=O)OC)c1cc(F)ccc1F` (stereo not given), the INHIBITION is -0.219%.
`Cn1cc(CN2CCC[C@]3(C(=O)O)CN(c4ncccn4)C[C@@H]3C2)cn1`: the INHIBITION was -44.2%.
Consider `Cc1ccc(NC(=O)C2CSCN2C(=O)c2ccncc2)c(C)c1` (stereo not given), for which the INHIBITION is on record as 16.1%.
Regarding `CC(C(=O)NCc1ccc(N2CCCCCC2)nc1)S(C)(=O)=O` (stereo not given), the INHIBITION was -12.2%.
`O=S(=O)(c1ccccc1)N1CCOC(Cn2ccnc2)C1` (stereo not given): the INHIBITION was -12.3%.
For `Cc1ccc(CN2CC(C(=O)Nc3ccccc3)C3(CCOCC3)C2)o1` (stereo not given), the INHIBITION is recorded as -24.9%.
Take `O=C(c1cscn1)N1CC[C@@H]2[C@@H]1CCN2C1CCOC1` (stereo not given in full): the INHIBITION is recorded as 12.6%.
In the case of `Cc1ccc(O[C@@H]2C[C@H]3CN(C(=O)c4cnccn4)CCN3C2)cc1`, the INHIBITION was -28.8%.
With `O=C(Cc1ccccn1)N1CCN2C[C@H](Oc3cncnc3)C[C@H]2C1`, the INHIBITION is reported as 67.2%.
The figure for `O=C(Cc1ccccn1)N1CCN2C[C@H](Oc3cccc(F)c3)C[C@H]2C1` is 33%.
In the case of `O=C(c1ccco1)N1CCN2C[C@H](Oc3cncnc3)C[C@H]2C1`, the INHIBITION is listed as -5.63%.
For the compound `O=C(c1ccncc1)N1CCN2C[C@H](Oc3cncnc3)C[C@H]2C1`, the INHIBITION stood at 23.3%.
In the case of `O=C(c1ccnnc1)N1CCN2C[C@H](OCc3ccccn3)C[C@H]2C1`, the INHIBITION is recorded as -5.05%.
In the case of `O=C(c1ccnnc1)N1CCN2C[C@H](Oc3cccnc3)C[C@H]2C1`, the INHIBITION is listed as -10.2%.
Turning to `O=C(Cc1cccc(F)c1)N1CCN2C[C@H](Oc3cncnc3)C[C@H]2C1`, the INHIBITION is 39.4%.
For the compound `O=C(Cc1ccccn1)N1CCN2C[C@H](OCCN3CCCC3)C[C@H]2C1`, the INHIBITION was 68.4%.
With `O=C(c1ccc(F)cc1)N1CCN2C[C@H](OCc3ccccn3)C[C@H]2C1`, the INHIBITION is on record as -1.71%.
For the compound `O=C(c1cccnc1)N1CCN2C[C@H](Oc3cncnc3)C[C@H]2C1`, the INHIBITION turned out to be 55.5%.
The same measure for `Cc1ccc(O[C@@H]2C[C@H]3CN(C(=O)Cc4ccccn4)CCN3C2)cc1`: 84.7%; for `O=C1CN(c2ccc(CNC(=O)NCC3CCOC3)cc2)CCN1` (stereo not given): 0.411%; for `COc1ccccc1C(O)CNC(=O)NCc1cc[nH]n1` (stereo not given): 26.4%.
The figure for `CN(C)C(=O)CN1CCC(c2nnc(Cn3cccn3)n2C2CC2)CC1` is 16.3%; for `CN(Cc1ccc(F)cc1)C(=O)Cn1nc(-c2ccc(F)cc2)oc1=O` it is 1.58%.
The figure for `N#Cc1ccc(CN2CCC(CN3CCOCC3)C2)cc1` (stereo not given) is -11.9%.
Take `CN(C)c1ncnc2c1CCN(S(=O)(=O)c1ccccc1C(F)(F)F)C2`: the INHIBITION is 30.3%.
`COCC1CN(c2ccc(C#N)c(Cl)c2)CCO1` (stereo not given): the INHIBITION turned out to be 96.1%.
`Cc1ccc(N2CCC3(CN(Cc4ccncc4)CCC3(F)F)C2)nn1` (stereo not given): the INHIBITION came to 89.1%.
Regarding `O=C(C1CC1)N(CCc1ccccc1)C1CCOC1` (stereo not given), the INHIBITION is -28.6%.
For `CCCS(=O)(=O)N1CC(=O)N(CCCc2ccccc2)CC(O)C1` (stereo not given), the INHIBITION turned out to be 48.7%.
Turning to `CC(C)(C)c1cccc(OCC(=O)NS(=O)(=O)c2cccnc2)c1`, the INHIBITION is listed as 0.1%.
The same measure for `CC(CNC(=O)OC(C)(C)C)N(C)C(=O)COc1ccccc1C#N` (stereo not given): 15.9%; for `CCC(CNC(=O)Nc1cnn(CC)c1)N1CCCC1` (stereo not given): 39.5%.
With `Cc1cnn(CCNCc2ccc(OCc3ccccn3)cc2)c1`, the INHIBITION is on record as 34.6%.
The figure for `CC(CN1CCOCC1)n1cncc1-c1ccc2c(c1)CCCN2C` (stereo not given) is -16%; for `CC[C@H](C)[C@H](NC(=O)c1ccc(-n2cnnn2)cc1)C(=O)OC` it is 61.2%; for `c1ccc(OCc2nc(CNCCn3cccn3)cs2)cc1` it is 1.95%.
With `CCc1nccn1C1CCCN(C(=O)c2ccc3nnc(C)n3c2)C1` (stereo not given), the INHIBITION was determined as -6.44%.
`COCC1CN(c2ccc3c(Cl)ccnc3c2F)CCO1` (stereo not given): the INHIBITION was found to be 84.2%.
`COc1ccc(CN2CCN(C(C)=O)CC3(CC(=O)N(C)C3)C2)cc1` (stereo not given): the INHIBITION is -7.6%.
The figure for `O=C(CSCC1CC1)N1CCC2(CCCN(C3CCOCC3)C2=O)C1` (stereo not given) is 1.48%.
For `Cc1nc2ccc(CN3CC4(CCOC4)CCC3=O)cc2[nH]1` (stereo not given), the INHIBITION was determined as 67.4%.
In the case of `CN1CCc2c(C#N)c(NCc3ccco3)n3cnnc3c2C1`, the INHIBITION is on record as 19.7%.
On to `Cc1ncsc1CN1C[C@@H]2COC[C@]2(C(=O)NC(C)C)C1`, for which the INHIBITION is 18.6%.
The figure for `Cn1cccc1C(=O)N1C[C@@H](OCc2ccncc2)[C@@H]2OCCC[C@@H]21` is 42.5%.
The figure for `COCCOc1ccccc1C(=O)NCCN(C)C(C)C` is 4.52%.
`O=C1CCC2(CCOC2)CN1Cc1nncn1CCc1ccccc1` (stereo not given): the INHIBITION came to 10.1%.
For `Cc1cc(C)n(CCCNC(=O)C(C)NC(=O)CC2CCCCC2)n1` (stereo not given), the INHIBITION worked out at -7.98%.
Consider `COc1cc(-c2nc3c([nH]2)CCCNC3=O)cc(OC)c1OC`, for which the INHIBITION is listed as -34.8%.
`CCN(CC)Cc1nc(Cc2cccc(C(F)(F)F)c2)no1`: the INHIBITION amounted to 26.7%.
Turning to `O=C(NCCNc1ncccn1)C1CC(=O)N(Cc2ccccc2)C1` (stereo not given), the INHIBITION was -24.2%.
Take `CCc1cc(C(=O)N2CC[C@@H](c3ccc4c(c3)OCO4)[C@H](O)C2)[nH]n1`: the INHIBITION is recorded as -5.22%.
On to `NC(=O)C1CN(c2ccc3c(Cl)ccnc3c2F)CCO1` (stereo not given), for which the INHIBITION is on record as -22.4%.
Consider `Nc1cc(N2CCCC(Cc3ccc(F)cc3F)(C(=O)O)C2)ncn1` (stereo not given), for which the INHIBITION is 34.4%.
The figure for `Cc1nc[nH]c1CN1C[C@H]2CC[C@@H](C1)N(C(=O)CCn1cncn1)C2` is 40.2%; for `Cc1ccc(F)cc1C(=O)N1CCN(S(C)(=O)=O)[C@@H](C)C1` it is -2.23%.
Take `COCCOCC(=O)N1C[C@@H]2CC[C@H]1CN(C1Cc3ccccc3C1)C2`: the INHIBITION was -62.1%.
In the case of `CC(Cn1cccn1)NC(=O)NCCc1ccsc1` (stereo not given), the INHIBITION was 21.5%.
For `CC(=O)N1CCCC1c1nccnc1Nc1cccc(C)n1` (stereo not given), the INHIBITION was 39.2%.
In the case of `Cc1ccc(C(CNCc2cccn2C)N2CCOCC2)s1` (stereo not given), the INHIBITION is recorded as 38%.
Take `c1ccc(CN2CCOC3(CCN(c4ncccn4)CC3)C2)nc1`: the INHIBITION turned out to be 14.2%.
The same measure for `COCCC1(C(=O)O)CCCN(CCc2ccccc2)C1` (stereo not given): 31.6%.
The same measure for `Cc1cc(=O)n2nc(Oc3cccc(C(N)=O)c3)sc2n1`: 3.84%.
Consider `O=C(c1ccc(S(=O)(=O)NCCc2ccccn2)cc1)N1CCCC1`, for which the INHIBITION was 30.3%.
Regarding `O=C(NCCNc1ncccn1)C1CC(=O)N(Cc2ccccn2)C1` (stereo not given), the INHIBITION amounted to 50.5%.
As for `O=C(c1ccc(=O)[nH]n1)N1CCNCC1c1ccccc1` (stereo not given), the INHIBITION was 8.12%.
As for `Cc1cc(NC(=O)C2CCCN(C(=O)NCC(C)C)C2)ccn1` (stereo not given), the INHIBITION stood at -15.8%.
As to `CC(C)(C)c1nc(CC(=O)Nc2cnccc2O)cs1`, the INHIBITION was found to be 52.5%.
For `N#Cc1cc(Cl)ccc1N1CCOC(C(N)=O)C1` (stereo not given), the INHIBITION turned out to be 32.5%.
Consider `C[C@H]1CN(C(=O)N(C)C)C[C@@]12CCN(c1ccsc1)C2=O`, for which the INHIBITION amounted to 36.9%.
In the case of `O=C(c1cc(-n2cccn2)ccc1Cl)N1CCCC(N2CCCC2)C1` (stereo not given), the INHIBITION was 14.6%.
`O=C(C1CC=CC1)N1CCC2(CCN(Cc3ccccn3)C2=O)C1` (stereo not given): the INHIBITION turned out to be 17.5%.
Take `NCC1CCC(c2c(C(=O)NCCO)sc3ccccc23)CC1` (stereo not given): the INHIBITION is -11.4%.
For the compound `Cc1nn(-c2ccccc2)c2c1C(c1ccc(C(=O)O)cc1)CC(=O)N2` (stereo not given), the INHIBITION is reported as 32.7%.
On to `Cc1noc(CN2C[C@@H]3CC[C@H]2CN(C2Cc4ccccc4C2)C3)n1`, for which the INHIBITION is on record as 30.9%.
`COc1ccnc(N2CCN(C(=O)c3csc(C)n3)CC2)n1`: the INHIBITION was -12.6%.
Consider `Cn1ccc2ccc(C(=O)NC3CCOC(C)(C)C3)cc21` (stereo not given), for which the INHIBITION amounted to 11.7%.
On to `COCCn1ccc2c(C(=O)Nc3nc4c(s3)CCC4)cccc21`, for which the INHIBITION is 79.2%.
For the compound `O=C1CC(NCc2ccncc2)CN1CCc1cccc(Cl)c1` (stereo not given), the INHIBITION is given as 44.8%.
In the case of `CN1CC2(CCN(C(=O)c3cccnc3)CC2)c2cccc(F)c21`, the INHIBITION is listed as 31.5%.
The figure for `Cc1cnn(CCNCc2ccc(OCc3noc(C)n3)cc2)c1` is 66.3%; for `Cc1ccccc1CNC(=O)Cn1nc(-c2ccc(F)cc2)oc1=O` it is 50.15%.
For the compound `CCN(CC)C(=O)c1nc2c(s1)CCN(C(=O)Nc1ccccc1)CC2`, the INHIBITION turned out to be 58.3%.
The figure for `O=C1CC[C@H](C(=O)N(CCc2ccccc2)C2CCOC2)N1` (stereo not given in full) is 55%; for `CN(Cc1coc(-c2ccccc2)n1)C1CCCN(c2cccnn2)C1` (stereo not given) it is 24%; for `O=C(c1cnc(-c2ncccn2)s1)N1CCCC(n2cccn2)C1` (stereo not given) it is 21%.
As to `COc1c(NS(=O)(=O)c2ccc(F)c(C)c2)c(C)nn1C`, the INHIBITION was 29.6%.
For `Cc1ccsc1CN(C)C(=O)Cn1nc(-c2ccc(F)cc2)oc1=O`, the INHIBITION is 22.1%.
For `NC(=O)NC(CC(=O)NCCc1ccc(F)cc1)c1ccccc1` (stereo not given), the INHIBITION is reported as 53.8%.
Take `COc1cccc(OC)c1OCCn1c(C)c(C)oc1=O`: the INHIBITION is 22.5%.
For `NC(=O)CN1CCCC(C(=O)N2CCC(Oc3ncccn3)CC2)C1` (stereo not given), the INHIBITION is listed as 27.6%.
Take `O=S1(=O)NC2(CCCN(Cc3ccc(Cl)cc3)C2)COc2ccccc21` (stereo not given): the INHIBITION stood at 27.5%.
The same measure for `Cc1cc(CN(Cc2ccccc2)C2CC2)on1`: 33.7%.
For `Fc1ccccc1Cc1noc(CN2CCC(N3CCSCC3)CC2)n1`, the INHIBITION came to 75.2%.
As for `CNc1nc(C(=O)N2CCCN(c3ccnc(C)c3)CC2)cs1`, the INHIBITION is reported as -10.6%.
Regarding `COc1ccc(CC(=O)N2Cc3nccn3CC(CN(C)C)C2)cc1` (stereo not given), the INHIBITION is listed as 6.72%.
The figure for `CN(C)c1ncc2c(n1)C1(CCN(Cc3ccccc3F)C1)COC2` (stereo not given) is 23.6%.
